High-throughput results (PubChem)
A selection: hits, their analogues and other compounds. The true share with any hit is near 2.4%.
Cruzain inh Det: cruzain (T. cruzi) inhibition with detergent; P25779; purified cruzain, Z-FR-AMC fluorescence, 0.01% Triton; Potency, µM, without a hit: max response, negative = inhibition, hits mostly inhibitors; 0.43% of 200,000 active; AID 1478;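 note: plate controls were neutral wells for no effect and buffer without enzyme for full effect; nearly all actives have a fitted effect of over 40% in size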
Target sequence (P25779 123-467 limits assumed): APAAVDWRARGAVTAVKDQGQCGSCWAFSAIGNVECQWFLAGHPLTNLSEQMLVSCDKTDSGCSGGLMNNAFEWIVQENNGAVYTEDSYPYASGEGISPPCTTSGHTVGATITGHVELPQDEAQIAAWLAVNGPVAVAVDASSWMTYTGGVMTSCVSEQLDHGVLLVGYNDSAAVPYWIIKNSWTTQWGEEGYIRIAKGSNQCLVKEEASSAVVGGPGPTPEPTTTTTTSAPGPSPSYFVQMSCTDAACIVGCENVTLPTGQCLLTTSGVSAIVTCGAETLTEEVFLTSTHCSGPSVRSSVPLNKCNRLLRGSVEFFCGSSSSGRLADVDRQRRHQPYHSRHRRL
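Read-out: AMC fluorescence (360 nm excitation, 450 nm emission), four reads over 2 min, first-to-third difference used. Conditions: cruzain 1.5 nM, Z-FR-AMC 2 uM, pH 5.5 acetate, 5 mM DTT, 0.01% Triton X-100.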
Cruzain inh noDet: inhibitors of Trypanosoma cruzi cruzain without detergent. AID 1476. P25779. purified cruzain, Z-FR-AMC fluorescence, no detergent. 2.3% of 200,000 active. Potency, µM, inactives show max response, negative = inhibition, hits mostly inhibitors;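 note: plate controls were enzyme without inhibitor for no effect and buffer without enzyme for full effect; nearly all actives have a fitted effect of over 40% in size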
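Detergent-free condition (0.00005% Triton X-100) in acetate buffer pH 5.5 with DTT. 1.5 nM enzyme and compound were pre-mixed 15 min, then 2 uM Z-FR-AMC substrate added; reaction progress from fluorescence change between first and third reads (60 s).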
Numbers without * were called inactive; u = inconclusive; ! = not confirmed by another sample. Calls come from the whole dose curve; as a rule, active = well fitted curve in the direction sought with a large enough effect; inconclusive = small, poorly fitted or top-dose-only effect, or another doubt; inactive = no such curve, though single readings can be large; an effect the other way counts as inactive or inconclusive. Potency is the fitted concentration of half-maximal effect.

SMILES | Cruzain inh Det | Cruzain inh noDet
CCCN(CCC)S(=O)(=O)c1ccc(C(=O)Nc2cc3oc4ccccc4c3cc2OC)cc1 | -10% | 16µM*
Cc1nc(NC(=O)c2ccc(Cl)cc2)sc1-c1csc(Nc2cccc(F)c2)n1 | 9% | 10µM*
CC(C)N1CC(O)=C(c2nc3ccccc3[nH]2)C1=N | 7% | -14%
CCOC(=O)Cc1csc(NC(=O)c2cc(OC)cc(OC)c2)n1 | -4% | -13%
C=CCOC(=O)C1=C(C)NC(SCC(=O)OCC)=C(C#N)C1c1ccc(O)c(OC)c1 (configuration not stated) | -8% | 18%
Cc1ccc(S(=O)(=O)N(C)c2ccc(OCC(=O)Nc3nc4ccccc4s3)cc2)cc1 | -1% | u
Cc1ccc(/C=C/C(=O)Nc2nc(-c3cccs3)ns2)cc1 | -4% | u
Cc1cc(C)c(C)c(OCCCN(C)C)c1 | -2% | 24%
O=C(/C=C/c1ccco1)NC(=S)Nc1ccccn1 | -10% | -7%
COc1ccccc1NC(=O)C1=C(C)Nc2c(C(=O)Nc3cccc(C)c3)cnn2C1c1ccccc1Cl (configuration not stated) | -6% | 25µM*
Cc1ccc(NC(=O)/C(C#N)=C/c2ccc(-c3ccc(Cl)c(C(=O)O)c3)o2)cc1C | 1% | 4%
CCOC(=O)c1cccc(NC(=O)/C=C/c2ccc3c(c2)OCO3)c1 | -8% | -11%
O=C(Nc1ccc2c(c1)OCO2)C1CCCN1C(=O)NCc1ccccc1 (configuration not stated) | 7% | 0%
CCCCSC1=NN1c1nc(N)nc(C)c1CC | 5% | 9%
CCOc1ccccc1CNCCSc1nnnn1C | 0% | 3%
O=[N+]([O-])c1ccc(C2Oc3ccccc3C3CC(c4ccccc4)=NN32)s1 (configuration not stated) | -11% | 16µM*
COc1cc(/C=C2/SC(=S)N(CC(=O)Nc3nc4ccccc4s3)C2=O)cc(OC)c1OC | -4% | 13µM*
Nc1nc(SCC(=O)NCc2ccccc2Cl)[nH]c(=O)c1NC(=O)c1ccccc1F | 3% | u
CCCCOc1ccc(CNC(=O)NS(=O)(=O)c2ccc(OCC)cc2)cc1 | 0% | 20µM*
CC1CCCN(CCC(=O)c2ccc(Br)cc2)C1 (configuration not stated) | u | 5µM*
CC(NC(=O)c1ccc(F)cc1)c1nc2ccccc2n1Cc1ccccc1F (configuration not stated) | 0% | 3%
O=C(CCSc1nc2ccccc2s1)N/N=C/c1c(O)ccc2ccccc12 | -2% | 13µM*
CCOC(=O)c1ccc(NC(=O)Nc2cc(C)on2)cc1 | 2% | 16µM*
Cc1ccc(CC(=O)Nc2nc3ccccc3s2)cc1 | -11% | -10%
CCCCCC(=O)Nc1nc(C)c(-c2csc(Nc3ccccc3OCC)n2)s1 | 1% | 7.9µM*
SMILES | Cruzain inh Det | Cruzain inh noDet
Cc1ccc(NC(=O)CC2Nc3ccccc3NC2=O)cc1Cl (configuration not stated) | u | 25µM*
Cc1ccc(CNC(=O)Cc2csc(Nc3nc(=S)[nH]c4ccccc34)n2)cc1 | -1% | 10µM*
CCc1nnc(NS(=O)(=O)c2ccc(NC(=S)Nc3ccc(F)cc3)cc2)s1 | -4% | 12%
Cc1ccc(NC(=O)/C(C#N)=C/c2cc(C)n(-c3ccc(F)cc3)c2C)cc1C | -2% | -1%
Cc1ccc(CN2C(=O)CN(C3CCCCCC3)C(=O)C2c2ccc(F)cc2)cc1 (configuration not stated) | 4% | 3%
O=C(CN1C(=O)C2CCCN2c2ncc(Cl)cc21)NCc1ccc2c(c1)OCO2 (configuration not stated) | 3% | 25µM*
CCCCCc1ccc(-c2ccc(C(=O)Oc3ccc(C(=O)OC)cc3)cc2)nc1 | -1% | -4%
CNc1nnc(-c2cc3cc(Cl)ccc3oc2=O)s1 | -4% | 2%
Cc1nn(-c2ccc(F)cc2)c(Cl)c1/C=C1\C(=O)Nc2ccccc21 | -6% | -10%
CCOC(=O)c1c(C)[nH]c(CCC(=O)Nc2ccc(N(CC)CC)cc2C)c1C | 2% | -1%
COc1nc(NCCN2CCOCC2)nc(Nc2ccccc2)n1 | -8% | -1%
COc1ccc(-n2c(C)c([N+](=O)[O-])c3ccc(O)c(CN(C)C)c32)cc1 | -21% | 25µM*
CCOc1ccc(NC(=O)Cn2nc(Cc3ccncc3)c3ccccc3c2=O)cc1 | -4% | 1%
Cc1ccc(CNS(=O)(=O)c2ccc3[nH]c4c(c3c2)CCCCC4)cc1 | -20% | -11%
CC1(C)OC(c2ccccc2)=C/C(=C/C=Nc2ccccc2)O1 | -15% | -6%
CCC(=O)Nc1ccc(CC)cc1-c1nc2ccccc2n(CC(=O)Nc2ccccc2C)c1=O | -4% | -1%
N#Cc1nc(COc2ccccc2)oc1N1CCCC1 | 0% | -10%
CCc1ccc(CCC(=O)Nc2sc3c(c2C#N)CCCC3)o1 | -1% | 25µM*
Cc1cc(-c2csc(NC(=O)c3cc4ccccc4o3)n2)c(C)n1C | -6% | 16µM*
CCCCOc1ccc(N2C(=O)CC(N(O)c3ccccc3)C2=O)cc1 (configuration not stated) | 2% | 20µM*
Cc1onc(-c2ccccc2Cl)c1C(=O)NCc1ccco1 | -5% | -7%
O=c1[nH]c2cc(Cl)ccc2c(O)c1-c1cccc(Oc2ccccc2)c1 | 5% | 3.2µM*
O=C(c1cccc(C(=O)N2CCN(c3ncccn3)CC2)c1)N1CCN(c2ncccn2)CC1 | 6% | -7%
Cn1cc(C(=O)N/N=C/C=C/c2ccccc2)ccc1=O | -9% | -6%
COc1ccc(Nc2ccc3cc(S(=O)(=O)N4CCCC4)ccc3n2)cc1Cl | -4% | 25µM*
SMILES | Cruzain inh Det | Cruzain inh noDet
Cc1cccc(NC(=O)CSc2nnc(C)n2Cc2ccccc2)c1 | 0% | 1%
Cc1onc(-c2ccccc2)c1C(=O)NC(=S)Nc1sc2c(c1C#N)CCCC2 | -8% | 13µM*
COc1ccccc1CN1CCCC2(CCN(C(=O)c3csnn3)CC2)C1 | -2% | -16%
COc1ccc(N2C(=O)CS(=O)(=O)C23C(=O)N(Cc2cccc(F)c2)c2ccccc23)cc1OC (configuration not stated) | -4% | -8%
Cc1ccc(NC(=O)CSc2nn(-c3ccc(Cl)cc3)c(=S)s2)cc1S(=O)(=O)N(C)C | -2% | u
N=c1c(S(=O)(=O)c2ccccc2)cc2c(=O)n3ccccc3nc2n1CC1CCCO1 (configuration not stated) | 32µM* | u
CCOC(=O)C1=C(C)NC(=O)NC1c1ccsc1 (configuration not stated) | 1% | 2%
Cc1ccc(-c2nc3ccccc3n2C)o1 | -2% | 4%
CCc1ccc(-c2csc(NC(=O)Oc3ccccc3)n2)cc1 | 0% | 13µM*
O=C(CSc1ccc2ccccc2n1)Nc1nsc(-c2ccc(Cl)cc2)n1 | 0% | 32µM*!
COCCNC(=O)C(OC(=O)c1cccs1)c1ccccc1 (configuration not stated) | 8% | 12%
COc1ccc2c(=O)c(CC(=O)O)coc2c1 | 0% | 1%
O=C(c1c[nH]c2ccc(S(=O)(=O)N3CCOCC3)cc2c1=O)N1CCN(c2ccccn2)CC1 | 2% | -7%
CC(=O)C1=NN(c2ccccc2)C2(S1)S/C(=C\c1ccccc1)C(=O)N2c1ccccc1 (configuration not stated) | 2% | 10µM*
NC(=O)C1(N2CCCCC2)CCN(C(=O)CSc2nc3ccccc3[nH]2)CC1 | 0% | -15%
COc1ccccc1C(=O)n1nc(-c2ccc(Cl)cc2)nc1N | -9% | -15%
CCn1c(CNc2ccc(F)cc2)nnc1SCC(=O)Nc1ccc(OC)cc1OC | -6% | u
N#Cc1ccc(CNc2cnccn2)cc1 | -3% | -2%
COc1ccc(/C=N/n2cnnc2)cc1COc1ccccn1 | 0% | -3%
O=C(Nc1cc(-c2nc3ccccc3s2)ccc1Cl)c1ccc2c(c1)OCO2 | 5% | u
CCOC(=O)c1cc(-c2ccccc2)sc1NC(=O)C(C)(C)C | 1% | -4%
